Bioassay records from PubChem BioAssay.
Rv3671c protease: inhibitors of M. tuberculosis serine protease Rv3671c | P9WHR9 | inhibition, % at 5.96 µM | actives 0.048% (n = 320,000); in the data active = inhibition above about 38%;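 note: extracellular domain of Rv3671c used as enzyme; 0% = enzyme with DMSO and 100% = no enzyme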
Target sequence (P9WHR9 whole entry, looked up, the tested form may be a part): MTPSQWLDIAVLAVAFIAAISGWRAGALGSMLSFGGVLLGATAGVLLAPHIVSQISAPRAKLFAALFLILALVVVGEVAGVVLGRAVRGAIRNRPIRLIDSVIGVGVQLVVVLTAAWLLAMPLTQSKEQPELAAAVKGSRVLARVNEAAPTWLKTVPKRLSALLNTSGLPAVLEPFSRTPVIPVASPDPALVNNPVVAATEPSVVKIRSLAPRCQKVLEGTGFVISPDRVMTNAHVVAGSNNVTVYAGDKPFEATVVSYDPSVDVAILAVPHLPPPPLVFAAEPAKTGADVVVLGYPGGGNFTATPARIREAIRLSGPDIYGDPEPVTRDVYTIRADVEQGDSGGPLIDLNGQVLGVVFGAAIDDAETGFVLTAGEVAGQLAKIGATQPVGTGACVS
Mtb FBA inh: inhibitors of M. tuberculosis fructose-bisphosphate aldolase; purified M. tuberculosis FBA, fluorescence read-out; inhibition, % at 1 µM; P9WQA3; actives 2.3% (n = 360,000); in the data active = inhibition above about 27%;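 note: 0% = vehicle and 100% = reference inhibitor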
GDH-TPI inh: inhibits GDH-TPI coupling enzymes, artifact for Mtb FBA screen; actives 1.2% (n = 360,000); inhibition, % at 4.8 µM; AID 588335; GDH-TPI coupled enzyme counterscreen, NADH absorbance; in the data active = inhibition above about 30%;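 note: 0% = DMSO wells and 100% = wells lacking the enzyme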
UGM FP inh: blocks M. tuberculosis UGM enzyme. P9WIQ1. purified UGM, fluorescence polarization probe displacement. inhibition, % at 10 µM. actives 0.06% (n = 320,000); in the data active = inhibition above about 10%, passing the limit was not always enough
Active calls of the source: *; x = not tested or not shown; + = active, no number. Most compounds without a hit are left out; they make up all but 3.5% or so of the library.

SMILES | Rv3671c protease | Mtb FBA inh | GDH-TPI inh | UGM FP inh
CCN=C(NC#N)SCc1c(F)cccc1Cl | 4 | 3 | -2 | 1
O=C1CS/C(=N/N=C/c2c[nH]c3ccccc23)N1 | 1 | 1 | 35* | 0
COc1ccc(-c2cc3nc4n(c(=O)c3s2)CCCCC4)cc1 | -3 | + | 24 | 0
Cc1c(C=NNc2ccccc2)[nH]c(=O)[nH]c1=O | x | 6 | 32* | x
Cc1cc(C(=O)N/N=C/c2c3ccccc3cc3ccccc23)n[nH]1 | -14 | -2 | 3 | -1
CCC(=O)NC(=S)Nc1ccc2oc(-c3ccc(OC)cc3)nc2c1 | -1 | -2 | 2 | 2
CC1CCCCN1C(=O)C1COc2ccccc2O1 (centres undefined) | -2 | 2 | 1 | 0
CCCn1c(=O)c2sccc2n2c(CCCC(=O)NC3CCN(Cc4ccccc4)CC3)nnc12 | -2 | 5 | 1 | 0
C=CCn1c(N)c(C(=O)OC(C)CC)c2nc3ccccc3nc21 (centres undefined) | x | 167* | 20 | x
Cc1cc(C(=O)N/N=C/c2c(C)n(C)c3ccccc23)n[nH]1 | -4 | 0 | 57* | 2
COCCNC(=O)Cc1c(C)c2cc3c(cc2oc1=O)OC(C)(C)CC3 | x | 165* | 16 | 1
Cc1ccc(S(=O)(=O)N[C@H](C(=O)N2CCC(C(=O)N[C@@H](CCC(N)=O)C(=O)O)CC2)C(C)C)cc1 | -9 | 1 | 1 | 1
O=C(Nc1ccccc1)N1CC=C(c2ccccc2)CC1 | -6 | x | x | -1
OC(c1ccccc1)(c1nc(-c2ccc3c(c2)OCO3)cs1)C(F)(F)F (centres undefined) | x | 2 | 9 | x
CC(=O)Nc1c(Cl)cnn(-c2ccccc2)c1=O | -3 | 1 | 43* | 0
COc1cc(/C=N/NC(=O)c2cc3ccccc3[nH]2)ccc1O | -4 | -1 | 41* | 2
O=C1c2ccccc2NC2(CCCC2)N1NS(=O)(=O)c1ccccc1 | 18 | 22 | 8 | -1
COc1ccc(OCCN2CCC(C(=O)NC(c3ccc(Cl)cc3)c3ncccc3C)CC2)cc1 (centres undefined) | x | -2 | -6 | x
NS(=O)(=O)c1ccc(N2N=C(c3ccccc3)CC2c2ccc(Br)cc2)cc1 (centres undefined) | x | 187* | 9 | x
CCc1ccc(C2C(C#N)=C(N)SC(N)=C2C#N)cc1 | -23 | 7 | 31* | -2
Cn1c(=O)c2cc(NC(=O)Nc3ccccc3)ccc2n1Cc1ccccc1 | x | 142* | 4 | x
COC(=O)C(C)Oc1ccc2cc(-c3ccccc3)c(=O)oc2c1 (centres undefined) | 2 | + | 17 | -1
O=C(CN1C(=O)c2ccccc2S1(=O)=O)c1ccc(O)c(O)c1 | 8 | 0 | 59* | 2
CC1(CCC(=O)N2CCCC(N3CCN(c4cccc(C(F)(F)F)c4)CC3)C2)CC1 (centres undefined) | -7 | -1 | 2 | 1
CCOC(=O)Nc1ccc(C(=O)Oc2ccccc2)c(O)c1 | -2 | 3 | 4 | 1
SMILES | Rv3671c protease | Mtb FBA inh | GDH-TPI inh | UGM FP inh
CCOC(=O)CSc1nc2c(sc(=S)n2-c2ccc(CC)cc2)c(=O)[nH]1 | -2 | 3 | 33* | 2
Cc1ccccc1-n1c(SCC(=O)NCC2CCCO2)nc2c([nH]c3ccccc32)c1=O (centres undefined) | 2 | 2 | 7 | -1
O=C(Cc1ccccc1)Nc1ccc2oc(-c3cccnc3)nc2c1 | -3 | 112* | 4 | -1
CN1c2ccccc2Oc2ccccc21 | -2 | 2 | 5 | 1
COc1cccc(C(=O)Nc2nnc(-c3ccc(OC)cc3OC)s2)c1 | -3 | 0 | 4 | -2
O=C(CNCc1ccccc1Cl)Nc1cc(S(=O)(=O)N2CCOCC2)ccc1Cl | -2 | 3 | 3 | -1
O=C(O)c1cc(-n2[nH]c(=O)c3ccccc3c2=O)ccc1Cl | 0 | 1 | 4 | -2
COc1ccc(C(=O)NC(=S)Nc2ccc([N+](=O)[O-])cc2C)cc1OC | -2 | -1 | 10 | -2
COc1ccc(/C=N/Nc2cc(C)nc(N)n2)cc1 | 11 | -1 | 35* | 0
CCOC(=O)C(/C=C(\C#N)C(=O)OCC)=C(/N)N1CCN(c2c(C)cccc2C)CC1 | 6 | 4 | 50* | 6
CSc1cccc(CN2CCCC(CNC(=O)c3ccco3)C2)c1 (centres undefined) | 3 | 0 | 2 | -2
CN1C(c2ccc(F)cc2)=CS/C1=C(\C#N)c1nnc2n1-c1ccccc1SC2 | -6 | 0 | 34* | -2
CCOC(=O)Cc1cc(=O)[nH]c(Nc2nc3ccccc3o2)n1 | -2 | 6 | 18 | -1
Cc1c(CC(=O)N[C@H](C(=O)O)C(C)C)c(=O)oc2cc3c(cc12)CCC(C)(C)O3 | x | 153* | 23 | 0
CC1(C)CC(=O)C=C(C(=O)N2CCCC(C(=O)c3cccc(C(F)(F)F)c3)C2)O1 (centres undefined) | -17 | 3 | 11 | 3
COc1ccccc1/C=C\C(=O)NCC(=O)N/N=C/c1ccc(O)cc1O | 7 | -2 | 36* | 4
O=C(C=Cc1ccc2c(c1)OCO2)C1CC1 | x | 1 | 36* | x
COc1cc(/C=N/NC(=O)c2cn(-c3cccc(C)n3)cn2)ccc1O | 2 | -1 | 34* | 2
COc1ccc(-c2cc3nc4n(c(=O)c3s2)CCC4)cc1 | -1 | + | 13 | 2
